AmpC detergent = AmpC beta-lactamase inhibition with detergent present. AmpC hydrolysis of nitrocefin, absorbance 480 nm, 0.01% Triton. Potency, µM (doses to about 114 µM), for the others: at the top dose activity change, negative = inhibition, actives largely listed as inhibitors. 0.041% of 370,000 active. AID 485294;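 also: potency is read from the fitted curve at half-maximal effect; 0% = no-compound wells and -100% = no-enzyme wells; nearly all actives have a fitted effect of over 25% in size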
Target sequence (P00811 whole entry, looked up): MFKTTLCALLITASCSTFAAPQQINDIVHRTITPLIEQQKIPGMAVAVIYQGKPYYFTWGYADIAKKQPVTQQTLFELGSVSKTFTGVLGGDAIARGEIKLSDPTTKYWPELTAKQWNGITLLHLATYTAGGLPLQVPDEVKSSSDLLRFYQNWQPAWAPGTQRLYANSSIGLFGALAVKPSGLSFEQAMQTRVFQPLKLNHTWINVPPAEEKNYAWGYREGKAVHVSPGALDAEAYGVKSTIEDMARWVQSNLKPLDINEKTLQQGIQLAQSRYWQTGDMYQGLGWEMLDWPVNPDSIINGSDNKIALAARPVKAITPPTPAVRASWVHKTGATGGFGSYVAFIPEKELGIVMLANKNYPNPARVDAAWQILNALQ
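20 mM phosphate pH 7.0 + 0.01% (detergent screen) or 0.0001% Triton X-100; 5.3 nM AmpC reagent; cpd preinc 15 min RT; nitrocefin (800 uM stock) to start; A480 q20 s × 4 min; Activity was normalised to no-enzyme and no-compound control wells.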
NS1 function inh = inhibitors of influenza NS1 protein function; Potency, µM (highest dose often 46.1 µM), for inactives: top-dose activity, positive = more growth; 0.4% of 270,000 active; calls by dose curve; also: potency is read from the fitted curve at half-maximal effect; actives are rising curves; nearly all actives have a fitted effect of over 50% in size
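Compounds were scored for reversing the slow growth caused by influenza A NS1 in S. cerevisiae, measured by optical density at 600 nm. Assay medium contained 2% galactose at pH 6.0; NS1-free yeast of the same strain were the positive control.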
Shiga inhibitor = blocks Shiga toxin action in Vero cells. 9.2% of 290,000 active. Vero cells, Shiga toxin protein synthesis inhibition reporter. inhibition, % at 38.7 µM; in the data active = inhibition mostly above about 28%, no sharp cut-off; inactive = mostly below about 43%; also: 0% is about no effect
AmpC no deterg = inhibitors of E. coli AmpC beta-lactamase without detergent; AmpC nitrocefin hydrolysis, absorbance 480 nm, 0.0001% Triton; Potency, µM (series often up to 57.1 µM), without a hit: at the top dose activity change, negative = inhibition, most hits filed as inhibitors; 0.52% of 330,000 active; AID 485341;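 also: potency is read from the fitted curve at half-maximal effect; plate controls were no compound for no effect and no enzyme for full effect; nearly all actives have a fitted effect of over 20% in size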
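AmpC (5.3 nM in the dispensed reagent) in 20 mM phosphate pH 7.0 with 0.01% (detergent screen) or 0.0001% Triton X-100 was preincubated with compounds for 15 min at room temperature. Nitrocefin was then added from an 800 uM solution, and hydrolysis was followed at 480 nm.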
CHX counter = counter-screen for Shiga toxin inhibitors: cycloheximide protein synthesis inhibition | cell reporter, cycloheximide protein synthesis inhibition counterscreen | max response, % | 12% of 300,000 active | AID 2314; in the data active = max response mostly above about 13%, no sharp cut-off; inactive = mostly below about 14%; also: read at 38.3 µM for the half of the compounds with a filed dose; 0% is about no effect
Starred values were filed as active, the others as inactive; ? = inconclusive; · = not tested or not shown; [ ] = dose if it differs, or a comment. The full list was thinned out, with hits kept by preference. Unless noted, calls follow the shape of the dose curve; as a rule, active = well fitted curve in the direction sought with a large enough effect; inconclusive = small, poorly fitted or top-dose-only effect, or another doubt; inactive = no such curve, though single readings can be large; an effect the other way counts as inactive or inconclusive.

SMILES	AmpC detergent	NS1 function inh	Shiga inhibitor	AmpC no deterg	CHX counter
CCN1CCN(Cc2oc(CO)cc(=O)c2O)CC1	0%	3%	-20	-10%	-9
CN1CCN(CCCNC(=O)Cn2c(-c3cccs3)cc3cc(Cl)ccc32)CC1	-3%	·	·	·	·
Clc1cccc(N/N=C/c2ccc(N3CCOCC3)cc2)c1	?	-61%	32	-36%	38*
CCc1nnc2c(NCc3cccc(OC)c3)nc3ccccc3n12	2%	·	·	·	·
O=C(Nc1ccccc1)N1CC=C(c2ccccc2)CC1	?	-54%	80*	-13%	36*
COc1ccc(C(=O)Nc2ccc3cn[nH]c3c2)c(OC)c1	-2%	·	123*	-14%[11.4 µM]	63*
CC(C)(C)c1ccc(C(=O)Nc2cccc3c(=O)[nH][nH]c(=O)c23)cc1	1%	13%	55*	-49%	56*
CCCCCC(=O)Nc1ccc(-c2csc(N)n2)cc1	4%	·	123*	-57%	57*
COc1ccc(CNC(=O)c2cc(-c3cccs3)nc3ccccc23)c(OC)c1	2%	·	·	·	·
COCc1nc(-c2ccc(-c3ccccc3)nc2OC)no1	?	-14%	156*	110%	64*
Cc1cccc(Oc2coc3cc(OC(=O)c4cccs4)ccc3c2=O)c1	-11%	5%	50*	-56%	29*
COc1ccc(C(=O)Nc2cnc3sc(C)nn3c2=O)cc1	-6%	·	46*	-14%	24*
O=C(COc1ccc(Cl)cc1)Nc1ccc(O)c(-c2nc3ccccc3s2)c1	0%	·	·	·	·
CCOc1ccc(OCc2ccc(C(=O)Nc3cccnc3)o2)cc1	-15%	-44%	158*	-6%	31*
N#CC1=C2C=Cc3ccccc3N2CCCC1=O	-9%	-4%	45*	-23%	33*
CC1=C(C(=O)Nc2cccc(F)c2)C(c2ccsc2)C2=C(CC(C)(C)CC2=O)N1 (stereo not drawn)	-10%	-6%	-6	-21%	-1
Cc1ccc(OCC(=O)Nc2sc3c(c2C#N)CCC3)cc1	4%	-45%	122*	-39%	53*
Fc1ccccc1Cn1nnc(-c2ccc3c(c2)OCO3)n1	-7%	-84%	88*	-20%	43*
O=C(CSc1nc2ccccc2s1)c1sc2sc3ccccc3[n+]2c1O	·	2%	·	·	·
O=C(O)CCc1ccc(S(=O)(=O)Nc2ccccc2C(=O)NCCc2ccccc2)cc1	0%	11%	80*	-8%	30*
CC1CC(C)(C)NC(=S)O1 (stereo not drawn)	-13%	1%	3	-16%	-6
CC(C)(O)C(=O)NNC(=S)Nc1ccc(F)c(Cl)c1	-14%	·	2	-52%	2
Clc1ccc(-c2cc(CSc3ccccc3)on2)cc1	-12%	?	132*	-27%	51*
O=C(CSc1nc(-c2ccc(F)cc2)cs1)Nc1ccccn1	5%	14%	12	-31%	5
COc1ccc(C2=NN(C(=O)c3ccco3)C(c3ccco3)C2)cc1OC (stereo not drawn)	3%	2%	41*	1%	14*
SMILES	AmpC detergent	NS1 function inh	Shiga inhibitor	AmpC no deterg	CHX counter
O=C(Nc1ccncc1)Nc1ccccc1Cl	-1%	2%	49*	-17%	24*
COc1ccc(/C=C(\C#N)C(N)=O)c(OC)c1	·	11%	·	·	·
Cc1ccc(-c2cc(C(=O)N3CCC(C)CC3)c3ccccc3n2)cc1	-12%	-105%	2	94%	17*
CC1(NC(=S)Nc2ccc3ccccc3c2)CCS(=O)(=O)C1 (stereo not drawn)	2%	-33%	17	-41%	-2
O=C(/C=C/c1ccc(Cl)c(Cl)c1)N1CCOCC1	-12%	-47%	104*	4%	24*
COc1ccc(C2=NN(CN3C(=O)C(=O)c4ccccc43)C(c3ccc(Br)cc3)C2)cc1 (stereo not drawn)	-7%	10%	46	-33%	32*
CC(C)Oc1ncnc2c1[nH]c1ccccc12	8%	-33%	39*	-20%	30*
Cc1ccc2ncccc2c1	2%	·	·	-17%	·
CCCCC(=O)Nc1nc2ccc(C(=O)OC)cc2s1	5%	·	97*	-15%	27*
CCOC(=O)Cn1cnc2c(cnn2-c2ccc(OC)cc2)c1=O	1%	-4%	60*	-2%	29*
COc1ccc(/C=N/c2oc(-c3ccccc3)cc2C#N)cc1OC	-4%	-6%	62*	-7%	23*
O=C(c1ccccc1)c1nccc2ccccc12	0%	13%	-9	-30%	-3
Cc1ccc(CNc2ccc3c(c2)OCO3)c(C)c1	0%	-1%	91*	·	44*
CCOC(=O)c1c(NC(=O)c2cc(-c3ccc(O)cc3)on2)sc(C(C)=O)c1C	?	-10%	-5	-29%	-2
COc1ccc(CCNC(=O)c2cc3c(s2)-c2c(C)cccc2OC3)c(OC)c1	25%	·	·	·	·
CSc1nc(=NC(C)=O)ss1	7%	-38%	68*	-16%	33*
COc1cccc(/C=N/NC(=O)CNC(=O)C(c2ccccc2)c2ccccc2)c1O	1%	-7%	71*	-30%	38*
Cc1ccc(C)c(N2CCN(C(=O)CCc3c(C)nn(-c4ccc(N5CCCC5)nn4)c3C)CC2)c1	-4%	·	·	·	·
COc1ccc(NC(=O)c2oc3ccc(S(=O)(=O)N4CCC5(CC4)OCCO5)cc3c2C)cc1	-3%	11µM*	11	101%	9
O=C(COC(=O)c1cc2ccccc2cc1O)Nc1ccccc1F	·	·	·	-47%	·
CC1CCCCN1C(=O)Cc1ccc(Cl)cc1 (stereo not drawn)	-9%	2%	19	-23%	14*
CCOc1ccc(CNS(=O)(=O)c2ccc3c(c2)CCCN3C(C)=O)cc1OC	2%	·	·	·	·
COc1ccc(CN2C(=O)c3cccnc3C2=O)cc1S(=O)(=O)NCc1ccco1	-3%	-1%	51*	-4%	21*
Cc1cccc(OCCCCc2c(C)n[nH]c2C)c1C	?	-97%	-12	-1%	-2
CCOC(=O)N[C@H](Cc1c[nH]c2ccccc12)C(=O)Nc1cccc(Cl)c1	5%	·	·	·	·
SMILES	AmpC detergent	NS1 function inh	Shiga inhibitor	AmpC no deterg	CHX counter
Clc1ccc(CCNc2ncnc3nc[nH]c23)cc1	-10%	-10%	30	-38%	14
Cc1ccc(OCc2ccc(C(=O)NN)o2)cc1C	0%	10%	31	-18%	26*
C(=N\Nc1ccc2nncn2n1)/c1ccco1	4%	10%	-2	-12%	-3
COc1ccc(OCC(O)CNC(=O)c2c(-c3ccccc3)noc2C)cc1 (stereo not drawn)	3%	-1%	-11	-5%	-2
CCOC(=O)c1cnc(-c2ccccc2)nc1Oc1ccc(Cl)cc1	3%	13%	-6	-5%	6
CCOC(=O)c1c(NC(=O)c2cccs2)sc(CC)c1-c1cccs1	1%	5%	-13	-20%	3
Cc1ccc(NC(=O)CN2CCN(Cc3ccccc3)CC2)c(Br)c1	8%	7%	21	185%	8
